Laboratory results published in ChEMBL document CHEMBL3988442, “University of Dundee, Small-Polar-MMV Screening Library” (2021).
About 13,000 (27%) of roughly 48,000 compounds showed an effect of 50% or more. The list shows a part of the results.

Test system: Wolbachia pipientis
Assay: Anti-Wolbachia Cell-Based Screen
Type: functional
Design: scale not given: in the data most compounds retested in dose-response had high values
Settings: 5 µM

SMILES	Percent Effect
Cc1cc(N(C)C)nc(N2CCCC2c2ccccn2)n1 (configuration not stated)	92.86%
C1CC(CN2C[C@@H]3C[C@@H](c4nnc(C5CC5)o4)O[C@@H]3C2)CCO1	101.2%
NC(=O)C(Nc1cccc(CO)c1)c1ccc(Br)cc1 (configuration not stated)	-1.327%
Cc1nc(N)c2ccc(C3CCCCN3)nc2n1.Cl (configuration not stated)	107.4%
COCCNC(=O)NCc1ccc(OC(C)C)c(F)c1	2.22%
CCN(CC)CC(=O)N1CCCCC1c1nc(C)cs1 (configuration not stated)	131.2%
COc1cccc(C(=O)Nc2cc(CC(C)C)nn2C)c1	-2.904%
CNC(=O)[C@H]1C[C@@H]2CCN(CCc3ccccc3)C[C@@H]2O1.O=C(O)C(F)(F)F	-33.06%
COC(CNC(=O)N1CCC(n2cncn2)CC1)c1ccccc1 (configuration not stated)	1.274%
Cc1cc(C(=O)N2C[C@@H]3COC[C@]3(c3nnc(C)o3)C2)on1	27.9%
CC(C)CN1CCn2c(nc3cc(C(=O)NC(C)C)ccc32)C1	121.2%
Cc1ccc(CNCc2ccc(N3CCC(CO)CC3)nc2)c(C)c1.Cl	6.349%
CCC(O)(CNCc1ccncc1)c1ccc(Br)cc1 (configuration not stated)	15.97%
CNS(=O)(=O)c1cccc(C(C)NCc2ccccc2OC)c1 (configuration not stated)	-4.064%
Cc1cnc(C(C)(C)NC(=O)NCc2ccc(C#N)cc2F)s1	-5.008%
CN(C)C(=O)CCNC(=O)Nc1sc2ccccc2c1Cl	-12.49%
CCN1CCN(C)C2(CCN(C(=O)CC(F)(F)F)CC2)C1=O	118.4%
CC1CN(Cc2cnn(C)c2)CCN1c1ccc2nncn2n1 (configuration not stated)	114.2%
COc1cc(C(=O)N(CCC#N)Cc2ccccn2)cc(OC)c1C	1.954%
COc1cc(CNc2cnn(C)c2)cc2c1OCCO2	-0.1017%
COCc1csc(NC(=O)NCc2ccccn2)n1	11.42%
CCCc1noc(C(C)S(=O)(=O)Cc2nc(C3CC3)no2)n1 (configuration not stated)	-3.55%
Cc1ccc(CN(C)C(=O)c2cccc(NC(N)=O)c2)o1	-0.4854%
CCCc1nnsc1C(=O)N1CCN(CC(O)c2ccco2)CC1.Cl (configuration not stated)	-2.42%
CC(C)c1nc(CNc2ccc(CNS(C)(=O)=O)cc2)cs1	-10.73%
CN1CCN(Cc2cccnc2)C2(CCN(Cc3ccoc3)C2)C1=O.O=C(O)C(F)(F)F.O=C(O)C(F)(F)F.O=C(O)C(F)(F)F (configuration not stated)	-11.48%

SMILES	Percent Effect
Cc1ccsc1CN(CCN(C)C)C(=O)c1ccc(C#N)nc1	-1.147%
CCN1CC2(CCN(CCOCCO)CC2)CC(c2ccccc2)C1=O (configuration not stated)	6.251%
CC(C)NC(=O)[C@H]1C[C@@H]2[C@@H](C1)OCCN2Cc1ccsc1.O=C(O)C(F)(F)F	9.511%
Cc1nnc(NCc2ccc(N3CCC(CO)CC3)cc2)c(C#N)c1C	12.23%
Cc1n[nH]cc1CNC1(c2ccc(Br)cc2)CC1	-6.578%
CC1(C)CN(C(=O)CCc2nc(-c3ccncc3)no2)CCO1	17.48%
Cc1cc(C)n(CC(=O)NC(Cc2ccsc2)c2ccccn2)c(=O)n1.Cl (configuration not stated)	-15.12%
NC(=O)CN1CCC(C(=O)NCCc2nc(-c3ccccc3)cs2)CC1	3.799%
CC(C)Cc1ccc(S(=O)(=O)Nc2ccc(=O)n(C)c2)cc1	-23.57%
CCNc1nc(C)c(C(=O)N2CCC(C(O)Cc3ccccc3)CC2)s1 (configuration not stated)	94.25%
Cn1nnc(C2(NC(=O)c3ccccc3)CCCC2)n1	-16.42%
COc1ccc2nc(NC(=O)c3c(C(=O)O)cnn3C)sc2c1	107.5%
O=C1CCc2cc(OCCN3CCc4cncnc4C3)ccc2N1	28.97%
COc1cccc(CSCC(=O)NCc2cccnc2)c1	3.69%
Cl.O=C(O)[C@@H]1CCCN1c1nccc(Nc2ccccc2)n1	110.6%
Cc1ccc(CN2C[C@H](OCCN(C)C)[C@H]3COC[C@H]32)o1.O=C(O)C(F)(F)F.O=C(O)C(F)(F)F	118.1%
CC(C)(C)c1cc(CN2CC[C@@H](NC(=O)c3cccnc3)[C@H](O)C2)n[nH]1	-14.75%
Cc1ccc(CN2CCOCC2)cc1NC(=O)c1ccsc1	-4.906%
COc1cccc(-c2cc(NCc3nccn3C)n(C)n2)c1	-16.42%
CCc1noc(C(C)N2CCCN(Cc3noc(C4CC4)n3)CC2)n1 (configuration not stated)	8.614%
Cn1cnnc1SCc1cc2c(cc1Br)OCO2	98.1%
c1ccc(COCC2CNCc3nccn3C2)nc1 (configuration not stated)	-7.438%
CC(C)Cc1cc(NC(=O)c2n[nH]c3ccccc23)n(C)n1	100%
CC(NC(=O)CCNC(=O)c1ccoc1)c1ccccc1 (configuration not stated)	-1.423%
CC(=O)Nc1c(C)noc1/C=C\c1ccc(S(=O)(=O)NC2CC2)cc1	127.5%
O=C(COc1cccnc1)N1CCOC(C(F)(F)F)C1 (configuration not stated)	-4.014%

SMILES	Percent Effect
Cc1nc(C)c(C(=O)N2Cc3ccccc3OCC2CN(C)C)o1.Cl.Cl (configuration not stated)	85.27%
N#Cc1cccc(N2CCC3(CCC(=O)N(CCCO)C3)CC2)n1	-9.323%
CCc1cc(N2CCC(NCCc3nc(C)c(C)s3)CC2)nc(C)n1	99.23%
Cc1nc(C)n(CC2CCCCN2CC(=O)Nc2cccnc2)n1 (configuration not stated)	-1.265%
Cc1ccoc1C(=O)NCCOc1ccc(C(F)(F)F)cn1	-4.463%
C[C@@H]1CN(C(=O)CCCN2CCOCC2)CC[C@@]1(O)C1CCC1	-2.629%
Cn1ccnc1CN1CCC2(CC1)CN(Cc1cccnc1)C(=O)CO2.O=C(O)C(F)(F)F.O=C(O)C(F)(F)F	-2.822%
CC(C)CN1CCCn2nc(CNC(=O)CCCc3cn[nH]c3)cc2C1	-2.664%
COc1ccccc1C(CNC(=O)NCc1cc[nH]n1)N1CCCC1 (configuration not stated)	5.725%
CC(C)c1nc(C(=O)N2CCOCC2CC(=O)c2ccco2)cs1 (configuration not stated)	84.12%
CC(C)(C)n1nnnc1CN(CCc1ccccc1)Cc1ccccc1	189.2%
COc1cc(CN2C[C@H](OC)[C@]3(CCCO3)C2)ccc1F	93.9%
CC(C)c1nnc2n1CCN(C(=O)c1ccc3c(c1)NC(=O)CO3)C2	2.374%
CN1CCOC[C@H]1c1nc(-c2cccnc2)c[nH]1	-3.029%
Cc1nnc(NCC(c2ccco2)N(C)C)c(C#N)c1C (configuration not stated)	0.3665%
Cc1ccccc1C(=O)N1CC[C@@H](N2CCC(O)CC2)[C@H](O)C1	2.362%
CC(C)Oc1ncccc1CNC(=O)C1CCCN(C(=O)C2CC2)C1 (configuration not stated)	-12.74%
COCCOC1CCN(C(C(=O)O)c2ccc(F)c(Cl)c2)CC1 (configuration not stated)	111%
COc1ccc(Oc2cccc(C#N)n2)cc1CN1CCCC1	-5.576%
CCOCC(=O)NC(C)c1cc(C)ccc1C (configuration not stated)	4.424%
COCC(=O)N1CCC2(CC1)CCn1c(-c3cccc(OC)c3)cnc12	-17.52%
COc1c(F)cc(CN2CCC3(CC2)C(C(=O)O)CC(=O)N3C)cc1Cl (configuration not stated)	5.354%
O=C(CC1CCN(c2ncnc3ccccc23)CC1)N1CCCC1	-18.62%
CCC(CC)NC(=O)c1ccc2c(c1)C(c1nc[nH]n1)CN2S(C)(=O)=O (configuration not stated)	-0.8083%
N#Cc1cccnc1N1CCCC(CO)(CCOc2ccccc2)C1 (configuration not stated)	0.3876%
Cc1noc(CCNS(=O)(=O)N2CCCC2c2ccc(C)o2)n1 (configuration not stated)	4.735%

SMILES	Percent Effect
Br.O=C(O)c1csc(NCCc2ccccc2)n1	93.16%
O=C(C1CCN(c2nc3nc[nH]c(=O)c3s2)CC1)N1CCCCC1	84.01%
Cc1ncsc1CCN(C)C(=O)c1ccc(CN2CCCCC2)cc1	-41.8%
CCCC(=O)NC(C)(C)Cc1ccccc1OC	8.655%
O=C1[C@H]2CC[C@H](CN(Cc3ccccc3OC(F)F)C2)N1CC1CC1	-16.02%
Cn1c(-c2ccc(F)cc2)cn2cc(C(=O)N3CCC(N)C3)nc2c1=O (configuration not stated)	-3.321%
CC(NCC1CCN(CCO)CC1)c1ccc(F)c(Cl)c1 (configuration not stated)	2.095%
COCc1nccc(C2CCCN(Cc3ccc(C#N)cc3)C2)n1 (configuration not stated)	-15.32%
CS(=O)(=O)NC[C@]12COC[C@H]1CN(C(=O)C1CC=CC1)C2	99.92%
CN(Cc1nccn1C)C(=O)C1COCC(=O)N1Cc1ccccc1 (configuration not stated)	-8.994%
O=C(CN1CCCC1CC(=O)c1ccccc1)NCc1ccccn1 (configuration not stated)	107.5%
CCc1nc(C2CCCN(C(=O)NCCOC)C2)no1 (configuration not stated)	110.5%
CCC(O)CN(Cc1ccccc1)S(=O)(=O)c1cnc(C)s1 (configuration not stated)	-9.422%
COCCNC(=O)[C@H]1CN(Cc2nccs2)C[C@H]2OCC[C@@H]12.O=C(O)C(F)(F)F.O=C(O)C(F)(F)F	-11.72%
Cc1cc(-n2cccn2)ccc1CN1C[C@@H](CN(C)C)[C@@H](CO)C1	14.35%
CC(C)N1CC2(CCC1=O)CCN(C(=O)c1cccc(F)c1F)CC2	-11.17%
Cc1nn(C)c2c(N(C)Cc3ccco3)nc(C3CC3)nc12	91.93%
CCS(=O)(=O)N1CCC2(CCCN(c3ncc(F)cn3)C2)C1 (configuration not stated)	-3.984%
O=C(CCN1CCCC1)N1CC[C@@H](c2ccc3ccccc3c2)[C@H](O)C1	-4.226%
CNCC(=O)N1CCCC(c2cccc(Nc3nc(C)cc(C)n3)n2)C1 (configuration not stated)	-17.94%
CC(C)CC(=O)N1CCCC2(CC(C(=O)Nc3ccccc3)=NO2)C1 (configuration not stated)	115.3%
O=C(N1CCOCC1)[C@@]12CCO[C@@H]1CCN(CCN1CCCCC1)C2.O=C(O)C(F)(F)F.O=C(O)C(F)(F)F	12.15%
Cc1nc2ccccc2nc1CN1CCCCC1Cn1cncn1 (configuration not stated)	-2.917%
CCCn1ncc(CN2C[C@@H]3CCCN3C[C@@H]2CCSC)c1C	-13.92%
